Source: PubChem
This is a sample that favours compounds with a hit; in the whole collection about 21% have one here.
Pf growth 48h = inhibits P. falciparum growth in the first generation, 48 h. P. falciparum luciferase growth in erythrocytes, 48 h. Potency, µM (titrated, usually from 28.7 µM), for inactives: top-dose activity change, negative = inhibition, actives largely listed as inhibitors. 5.9% of 310,000 active; further: potency means the concentration at half of the fitted maximal effect; on the % scale 0 is the no-effect control and ±100 the full control effect
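In quantitative HTS format, infected erythrocytes bearing luciferase-reporter parasites were treated for a single generation at 37 C. Luminescence after adding detection reagent served as the growth measure.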
CHX counter = affects cycloheximide protein synthesis inhibition readout, counter-screen | cell reporter, cycloheximide protein synthesis inhibition counterscreen | max response, % | 12% of 300,000 active | AID 2314; in the data active means max response mostly above about 13%, no sharp cut-off; inactive means mostly below about 14%; further: read at 38.3 µM for the half of the compounds with a filed dose; 0% is about no effect
Pf growth 96h = inhibits malaria parasite growth, 96 h. P. falciparum luciferase reporter growth, 96 h. Potency, µM (top dose mostly 28.7 µM), for the others: at the top dose activity change, negative = inhibition, most hits filed as inhibitors. 6.9% of 320,000 active; further: potency means the concentration at half of the fitted maximal effect; on the % scale 0 is the no-effect control and ±100 the full control effect
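Readout is luminescence from an integrated firefly luciferase in P. falciparum. Red cells, 2% hematocrit and 0.05% parasitemia final, were cultured with compound through two parasite generations (96 hours) at 37 C, 5% CO2.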
Shiga toxin inh = Shiga toxin inhibition; Vero cells, Shiga toxin protein synthesis inhibition reporter; inhibition, % at 38.7 µM; 9.2% of 290,000 active; AID 2315; in the data active means inhibition mostly above about 28%, no sharp cut-off; inactive means mostly below about 43%; further: 0% is about no effect
* hit, by the source's call; ? = inconclusive; . = no result shown; [ ] = another dose, or the depositor's remark. Unless noted, the call rests on the fitted dose curve; in most records, active means well fitted inhibition curve with a large enough effect; inconclusive means small, poorly fitted or top-dose-only effect, or another doubt; inactive means no such curve, though single readings can be large or run the other way.

SMILES | Pf growth 48h | CHX counter | Pf growth 96h | Shiga toxin inh
CCOC(=O)c1cc(-c2ccccc2)sc1NC(=O)c1ccc(OC)cc1 | 36.9% | -0.9 | ? | -12.2
CC(C)(C)N(NC(=O)Nc1ccc(Cl)c(Cl)c1)C(=O)c1ccccc1 | 11.7µM* | -2.2 | ? | 10.5
O=C(c1cc(COc2ccc(F)cc2Cl)on1)N1CCCC(c2ccccc2)C1 (stereo not drawn) | ? | 6.4 | -9.0% | 8.8
Cn1cc(C(=O)c2cccc(Cl)c2)cc1/C=N\O | 76.6% | 33.0* | 28.2% | 38.6
COCCN1C(=O)c2ccccc2C(C(=O)NCCCN2CCCC2)C1c1c[nH]c2ccccc12 (stereo not drawn) | 13.1µM* | -4.5 | -13.6% | -1.4
O=C(Nc1ccc(Cl)c(Cl)c1)Nc1ccc(Br)cc1F | ? | 10.2 | 4.65µM* | 13.0
COC(=O)/C(C#N)=C/c1c(N2CCN(c3cccc(Cl)c3)CC2)nc2c(C)cccn2c1=O | ? | -3.7 | ? | -8.9
O=C(Oc1ccc2cc(Br)ccc2c1)N1CCCCCC1 | 253.2% | 48.4* | 8.2% | 58.1*
O=C1N(Cc2cccc(Cl)c2)C[C@@H]2C[C@@H](c3cccn3-c3nccs3)N3CCC[C@@]123 | ? | -2.8 | ? | -5.0
CCCCNC(=O)NS(=O)(=O)c1ccc(N)cc1 | 10.5% | 4.7 | 10.5% | -7.7
COc1ccccc1CC1(C)NC(=O)N(CC(=O)N2CC(C)OC(C)C2)C1=O (stereo not drawn) | 6.3% | 10.4 | 0.522µM* | -6.7
CC(=O)c1cc(C#N)c(SCC(=O)OC(C)C)nc1C | ? | 17.9* | ? | 26.5*
Cc1cc(NC(=O)/C=C/c2ccco2)ccc1NC(=O)c1ccccc1 | 19.2% | 28.6* | 33.1% | 52.8*
O=S(=O)(c1cccc2cccc(Cl)c12)N1CCCC1 | 3.6% | -5.6 | 82.3% | -4.0
Cc1nnc(NC(=O)Cn2nc(C)c3ccccc3c2=O)s1 | -0.3% | 1.5 | 6.0% | -24.1
COc1ccc(NC(=O)N2CCCC(CCC(=O)N(C)CCc3ccccn3)C2)cc1 (stereo not drawn) | 36.7% | 29.6* | -17.6% | 90.5*
CCSc1nc(C)c(C(C)=O)cc1C#N | . | -2.6 | -32.3% | -11.6
CCc1nnc(NC(=O)c2c(OC)cccc2OC)s1 | 34.0% | -2.2 | -5.1% | 10.5
N#CCC(=O)Nc1ccc(C(F)(F)F)cc1N1CCOCC1 | -26.1% | -2.2 | -11.0% | -4.6
CCOc1ccc(-n2c(SCC(=O)N3CCC(C(=O)O)CC3)nc3ccccc3c2=O)cc1 | 5.6% | -5.8 | -28.3% | -3.9
CC(/C=C/c1ccccc1)=N\Nc1nc(-c2ccccc2)cs1 | ? | 1.7 | ? | 11.8
O=C(c1ccc(COc2ccccc2)o1)N1CCN(S(=O)(=O)c2ccccc2Cl)CC1 | 13.1µM* | . | ? | .
COc1ccc(C(=O)NNC(=O)CSc2nnc(C3CC3)n2C)cc1 | 8.1% | -5.7 | -12.2% | 14.8
Cc1ccc(NC(=O)CCNC(=O)c2ccco2)cc1F | 3.2% | 12.8* | 23.0% | 25.7
O=C(c1cc(COc2ccc(F)cc2F)on1)N1CCCC(c2ccccc2)C1 (stereo not drawn) | 7.9% | 18.6* | 0.0% | 28.3
SMILES | Pf growth 48h | CHX counter | Pf growth 96h | Shiga toxin inh
COc1ccccc1OCCNC(=O)C1CC(=O)N(c2cccc(SC)c2)C1 (stereo not drawn) | -9.0% | . | 17.8% | .
CCC(Sc1nc(N)c(NC(=O)c2ccc(OC)cc2)c(=O)[nH]1)C(=O)O (stereo not drawn) | 31.6% | -4.2 | 47.5% | 20.4
O=C(NCc1cccs1)C1CCC(=O)N(Cc2cccc(C(F)(F)F)c2)C1 (stereo not drawn) | ? | 38.9* | ? | 7.6
CCOC(=O)c1cc(-c2ccccc2)sc1N | 52.4% | 36.5* | -6.8% | 58.6*
O=c1c2cc(O)c(O)cc2oc2cc(O)c(C3OC(CO)C(O)C(O)C3O)c(O)c12 (stereo not drawn) | 9.2% | . | 43.0% | .
CC(=O)c1c(C)[nH]c(C(=O)Nc2nc(-c3ccccc3)c(C)s2)c1C | 16.1% | 22.9* | -5.3% | 15.1
COc1ccccc1CNC(=O)c1nccnc1CO | 47.9% | -1.0 | 16.2% | -3.5
COc1cc(NC(=O)Nc2ccc(Cl)c(Cl)c2)c(C(=O)O)cc1OC | 23.9% | -0.5 | -20.4% | -1.0
c1ccc(-c2nnsc2-c2nc3ccccc3[nH]2)cc1 | 9.4% | 23.0* | 0.2% | 43.2*
FC(F)(F)c1cccc(Sc2cc(C(F)(F)F)nc(-c3ccccn3)n2)c1 | 0.0% | -0.9 | ? | -16.3
O=C(NCc1cnc2ccccn12)C1CCC(=O)N(Cc2cccc(F)c2)C1 (stereo not drawn) | 6.9% | 4.6 | ? | 8.3
O=C(COc1ccccc1Cl)NC(=S)Nc1ccc(CN2CCOCC2)cc1 | 9.7% | -3.2 | ? | -1.6
CCCC[C@@H](C)/C=C(C)/C=C(\C)C(=O)NC1=C[C@@](O)(/C=C/C=C/C=C/C(=O)NC2=C(O)CCC2=O)[C@@H]2O[C@@H]2C1=O | . | 5.9 | . | 5.9
O=c1[nH]c2ccc(S(=O)(=O)N3CCCCC3)cc2o1 | 8.1% | -5.4 | 10.4µM* | -5.0
O=C(c1cc(F)ccc1F)C1CCCN(C(=O)c2cccs2)C1 (stereo not drawn) | 9.3% | -2.0 | ? | -3.2
N/C(=N\OC(=O)CCCOc1ccc(Cl)cc1Cl)c1ccncc1 | -11.5% | 7.8 | 22.4% | 27.9
c1ccc(Cc2nc(-c3ccccn3)no2)cc1 | 150.1% | 50.2* | 0.2%[5.75 µM] | 94.2*
CC(C)CN(C(=O)COC(=O)CN1C(=O)c2ccccc2C1=O)c1c(N)n(Cc2ccccc2)c(=O)[nH]c1=O | -15.8% | . | 5.4% | .
COc1ccc(CN(C)C(=O)c2ccccc2Sc2ccccc2C#N)c(OC)c1 | -1.6% | -2.6 | ? | -20.3
O=C1CCC(C(=O)N2CCCC2)CN1Cc1cccc(C(F)(F)F)c1 (stereo not drawn) | -4.9% | -1.0 | 9.3% | -5.7
COCCN(CCOC)C(=O)CCn1c(=O)oc2ccccc21 | -11.5% | -1.1 | 1.17µM* | 2.1
N#Cc1cc2c(nc1SCC(=O)Nc1sc3c(c1C#N)CCC3)CCC2 | 18.9% | 7.3 | 52.2% | -0.8
COC(=O)NCCOC(=O)N(O)c1ccc(Br)cc1 | 9.28µM* | 2.5 | ? | -5.7
CCOC(=O)c1ccc(NCc2cccnc2)cc1 | 55.8% | 15.5* | 10.5% | 44.6
O=C(N/N=C\c1ccc(F)cc1)c1ccc(F)cc1 | 241.3% | 46.9* | -10.1% | 75.3*
SMILES | Pf growth 48h | CHX counter | Pf growth 96h | Shiga toxin inh
O=C(Nc1sc(-c2ccccc2)cc1C(=O)O)c1ccccc1 | 45.2% | 34.7* | 257.6% | 52.2*
CC1CN=C(N(C(=O)Nc2ccccc2)C(C)C)S1 (stereo not drawn) | -18.3% | 8.5 | ? | -3.7
CN(Cc1ccccc1)C(=O)CCS(=O)(=O)c1ccc2c(c1)oc(=O)n2C | -19.4% | 3.9 | 13.1µM* | 0.2
NNC(=O)c1csc(-c2ccc(C(F)(F)F)cc2Cl)n1 | -1.9% | -2.4 | 0.0% | 15.4
CCOC(=O)c1ccc(-[n+]2c(-c3ccccc3)cc(-c3ccccc3)cc2-c2ccccc2)cc1 | 2.94µM* | . | 1.17µM* | .
COc1cc(CN2CCN(CCCc3ccccc3)C(CCO)C2)cc(OC)c1O (stereo not drawn) | -6.2% | -4.2 | -65.4% | -5.7
CCOc1ccccc1NC(=O)CCn1c(=O)oc2ccccc21 | 13.2% | -1.6 | 6.57µM* | -6.7
CN(Cc1ccc(Cl)s1)C(=O)CN1C(=O)N(C)C2(CCCCC2)C1=O | 1.3% | . | 30.6% | .
